Results: PubChem BioAssay
“And” between values parts separate entries of the source, which are not always exact repeats. Equal values may be shown once. The source made the active and inactive calls.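 How the source made its calls, unless noted: active means mean z-score across replicates of 1.96 or higher in either the MELAS or the Rieske mutant cell line; inactive means the rest.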

Assays:
[1] = phospholipid biosynthesis inhibitors in animal cells, primary screen, cell-based, LOPAC library, screen 4 (AID 1347384; call rule not given here); conditions: phospholipid biosynthesis inhibition screen, at 10 µM
[2] = survival rescue of mitochondrial mutant cells in low glucose, primary screen, MELAS cybrids, Rieske KO mouse fibroblasts, CellTiter-Glo (AID 1508586);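 further: z relative to plate mean and SD of compound and empty wells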
[3] = target: NAD(+) hydrolase SARM1 (Homo sapiens) (UniProt Q6SZW1); test: SARM1 TIR NADase inhibitors, cell lysate, NAD-Glo luminescence (AID 1508614;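 active means compound whose remaining NAD level is above about 45 nM, limit read from the data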); conditions: SAM-TIR HEK293T lysate NADase, at 1 µM, stronger effect = higher value
Chain of NAD(+) hydrolase SARM1 (Homo sapiens) (Q6SZW1 whole entry, looked up, the tested form may be a part): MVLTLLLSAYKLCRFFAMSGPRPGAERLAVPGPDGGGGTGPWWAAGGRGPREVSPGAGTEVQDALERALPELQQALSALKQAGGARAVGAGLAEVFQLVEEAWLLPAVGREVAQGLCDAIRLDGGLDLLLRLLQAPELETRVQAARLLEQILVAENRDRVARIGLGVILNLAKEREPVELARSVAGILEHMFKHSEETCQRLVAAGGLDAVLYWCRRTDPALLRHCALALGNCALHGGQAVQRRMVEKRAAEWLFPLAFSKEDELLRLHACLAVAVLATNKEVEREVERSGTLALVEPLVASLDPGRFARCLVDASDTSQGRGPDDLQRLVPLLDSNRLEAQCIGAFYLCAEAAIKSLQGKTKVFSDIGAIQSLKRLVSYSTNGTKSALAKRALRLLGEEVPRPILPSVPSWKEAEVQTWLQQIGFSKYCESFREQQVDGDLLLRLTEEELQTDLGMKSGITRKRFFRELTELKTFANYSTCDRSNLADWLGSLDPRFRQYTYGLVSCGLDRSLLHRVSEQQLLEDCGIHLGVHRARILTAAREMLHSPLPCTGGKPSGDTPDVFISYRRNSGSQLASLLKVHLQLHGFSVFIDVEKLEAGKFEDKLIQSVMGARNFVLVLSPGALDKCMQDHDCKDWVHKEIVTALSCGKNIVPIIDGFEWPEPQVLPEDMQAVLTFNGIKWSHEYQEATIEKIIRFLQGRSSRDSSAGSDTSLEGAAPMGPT

[4] = target: Mitogen-activated protein kinase 7 (Homo sapiens) (UniProt Q13164); test: ERK5 transactivation activators in reporter cells, primary screen, cell-based, HTS (AID 1508626;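 active means luciferase signal above three times the same-plate solvent-only control wells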;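 further: luciferase driven by Gal4-ERK5 fusion binding five Gal4 sites before minimal TATA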); conditions: HeLa Gal4-ERK5 transactivation, 18 h, at 5 µM, stronger effect = higher value
Chain of Mitogen-activated protein kinase 7 (Homo sapiens) (Q13164 whole entry, looked up, the tested form may be a part): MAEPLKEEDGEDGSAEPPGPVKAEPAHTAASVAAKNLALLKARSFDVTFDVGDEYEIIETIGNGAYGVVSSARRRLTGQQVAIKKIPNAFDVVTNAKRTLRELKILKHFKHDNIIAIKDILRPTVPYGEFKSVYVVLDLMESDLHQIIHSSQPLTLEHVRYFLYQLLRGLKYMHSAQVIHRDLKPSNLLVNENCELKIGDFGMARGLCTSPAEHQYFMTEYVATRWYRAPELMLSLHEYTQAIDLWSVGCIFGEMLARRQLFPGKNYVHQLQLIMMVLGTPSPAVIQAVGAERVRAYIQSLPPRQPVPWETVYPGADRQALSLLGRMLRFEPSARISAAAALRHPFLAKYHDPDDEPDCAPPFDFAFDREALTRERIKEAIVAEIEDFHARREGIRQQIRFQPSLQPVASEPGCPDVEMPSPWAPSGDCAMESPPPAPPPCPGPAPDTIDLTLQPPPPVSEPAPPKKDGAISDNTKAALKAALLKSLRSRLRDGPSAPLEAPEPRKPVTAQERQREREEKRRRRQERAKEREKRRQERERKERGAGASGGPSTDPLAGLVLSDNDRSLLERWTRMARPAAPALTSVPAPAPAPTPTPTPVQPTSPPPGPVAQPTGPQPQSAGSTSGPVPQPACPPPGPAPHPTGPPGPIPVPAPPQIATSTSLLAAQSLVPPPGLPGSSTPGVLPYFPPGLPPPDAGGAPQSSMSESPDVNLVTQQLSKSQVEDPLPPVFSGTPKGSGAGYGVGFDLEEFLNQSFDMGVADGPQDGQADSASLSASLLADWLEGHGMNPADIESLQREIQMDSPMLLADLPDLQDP

[5] = viability rescue of complex I mutant cybrids, primary screen, cell-based, galactose medium, ATP luminescence (AID 1645843;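 active means z-score of at least 1.8 in each of two replicates, scored against plate mean and spread of sample wells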;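 further: positive z means more ATP and so rescue of galactose-driven cybrid death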); conditions: complex I mutant cybrid cells, 72 h, stronger effect = higher value
[6] = MELAS cybrid survival, CellTiter-Glo 48 h, stronger effect = higher value
[7] = Rieske KO mouse fibroblast survival, CellTiter-Glo 72 h

Structure (SMILES) | outcome [1] | z-score [2, 6] | z-score [2, 7] | remaining NAD [3] | luciferase signal [4] | z-score [5]
C[N+](C)(C)CCOC(N)=O | inactive | -0.544 (inactive) and -0.486 (inactive) | -1.06 and 1.01 | 12 nM (inactive) | 72 AU (inactive) | 0.575 (inactive) and 0.535 (inactive)
CCOC(=O)C1=C(C)NC(C)=C(C(=O)OC)C1c1cccc(Cl)c1Cl (stereo not given) | inactive | -0.244 (inactive) and -0.163 (inactive) and -0.233 (inactive) | -0.0889 and -0.113 and 0.553 | 10 nM (inactive) | – | -1.02 (inactive) and -1.48 (inactive) and 1.76 (inactive)
CCCCNc1ccc(C(=O)OCCN(C)C)cc1 | inactive | -0.338 (inactive) and -0.454 (inactive) | -0.0172 and -0.0428 | 10 nM (inactive) | 76 AU (inactive) | -0.23 (inactive)
Nc1ccc(O)c(C(=O)O)c1 | – | -0.293 (inactive) and -0.757 (inactive) and 0.532 (inactive) | 0.059 and -0.214 and -0.391 | 10 nM (inactive) | 48 AU (inactive) | 0.62 (inactive) and 0.46 (inactive)
c1ccc(CN(CC2=NCCN2)c2ccccc2)cc1 | – | 0.519 (inactive) and -0.255 (inactive) and -0.229 (inactive) | -0.208 and -0.144 and -0.113 | 10 nM (inactive) | 112 AU (inactive) | -0.39 (inactive) and 0.065 (inactive)
CCc1oc2ccccc2c1C(=O)c1cc(Br)c(O)c(Br)c1 | – | -0.224 (inactive) and 0.135 (inactive) | -0.158 and -0.137 | 10 nM (inactive) | 52 AU (inactive) | -1.42 (inactive)
Nc1c(Br)cc(Br)cc1CNC1CCC(O)CC1 (stereo not given) | – | -0.0247 (inactive) and 0.738 (inactive) and 0.116 (inactive) | -0.062 and -0.225 and -0.64 | 10 nM (inactive) | 84 AU (inactive) | -0.32 (inactive) and 0.295 (inactive)
CN1CCC[C@@H]1CCO[C@](C)(c1ccccc1)c1ccc(Cl)cc1 | – | -0.745 (inactive) and -0.186 (inactive) | 0.0285 and -0.556 | 10 nM (inactive) | 32 AU (inactive) | -0.775 (inactive) and -1.7 (inactive)
CCc1nn(CCCN2CCN(c3cccc(Cl)c3)CC2)c(=O)n1CCOc1ccccc1 | – | -0.135 (inactive) and 0.202 (inactive) | -0.202 and -0.42 | 10 nM (inactive) | – | -1.88 (inactive) and -0.63 (inactive) and -2.48 (inactive)
Cc1ccc(C(C)C)cc2c(C)ccc1-2 | – | – | – | – | 128 AU (inactive) | –
Cc1c(C(=O)O)c(O)cc2c1C(=O)c1c(O)c([C@@H]3O[C@H](CO)[C@@H](O)[C@H](O)[C@H]3O)c(O)c(O)c1C2=O | – | – | – | – | 52 AU (inactive) | –
CC(=O)NS(=O)(=O)c1ccc(N)cc1 | – | -0.241 (inactive) and 0.341 (inactive) | -0.167 and 0.175 | 10 nM (inactive) | 64 AU (inactive) | -0.2 (inactive)
C[C@@H]1CC[C@@]2(OC1)O[C@H]1C[C@H]3[C@@H]4CC[C@H]5C[C@@H](O)CC[C@]5(C)[C@H]4CC(=O)[C@]3(C)[C@H]1[C@@H]2C | – | – | – | – | 52 AU (inactive) | –
Cc1ncc([N+](=O)[O-])n1CC(O)CCl (stereo not given) | – | -0.127 (inactive) and -0.079 (inactive) | -0.152 and -0.097 | 10 nM (inactive) | 36 AU (inactive) | 0.42 (inactive)
CC(=O)Nc1cccc(O)c1 | – | – | – | 10 nM (inactive) | 64 AU (inactive) | –
CC(=O)OCC(=O)NCCCOc1cccc(CN2CCCCC2)c1 | – | -0.52 (inactive) and 0.36 (inactive) and 0.133 (inactive) | -0.102 and 0.209 and -1.07 | 10 nM (inactive) | – | 0.45 (inactive) and 0.22 (inactive)
CC(=O)NCCCCCC(=O)O | – | – | – | 10 nM (inactive) | 76 AU (inactive) | –
COc1ccc(CN2CCN(C(c3ccc(F)cc3)c3ccc(F)cc3)CC2)c(OC)c1OC | – | -0.49 (inactive) and -0.685 and -0.348 (inactive) | -0.282 and 2.06 and 1.06 | 10 nM (inactive) | – | -1.88 (inactive) and -2.46 (inactive)
CCCCCCCCCCCCCCCCCCOCC(O)CO (stereo not given) | – | – | – | – | 152 AU (inactive) | –
O=C1O[C@H](CO)[C@@H](O)[C@H](O)[C@H]1O | – | – | – | 10 nM (inactive) | 16 AU (inactive) | –
O=c1[nH]cnc2c1ncn2[C@@H]1O[C@H](CO)[C@@H](O)[C@H]1O | – | – | – | 10 nM (inactive) | 44 AU (inactive) | –
CC(=O)Oc1c(C)c(C)c2c(c1C)CC[C@@](C)(CCC[C@H](C)CCC[C@H](C)CCCC(C)C)O2 | – | – | – | 10 nM (inactive) | – | –

Structure (SMILES) | outcome [1] | z-score [2, 6] | z-score [2, 7] | remaining NAD [3] | luciferase signal [4] | z-score [5]
C[C@@H]1C[C@H]2[C@@H]3CCC4=CC(=O)C=C[C@]4(C)[C@@]3(F)[C@@H](O)C[C@]2(C)[C@H]1C(=O)CO | – | – | – | 10 nM (inactive) | 32 AU (inactive) | –
CC(C)(C)CC(C)(C)c1ccc(O)c(Cc2ccc(Cl)cc2Cl)c1 | – | – | – | 10 nM (inactive) | 52 AU (inactive) | –
O=c1[nH]cnc2nc[nH]c12 | – | – | – | – | 60 AU (inactive) | –
CCO/C([O-])=N/c1c[n+](N2CCOCC2)no1 | – | 0.408 (inactive) and -0.37 (inactive) | 0.123 and -0.771 | 10 nM (inactive) | 56 AU (inactive) | 0.905 (inactive) and 0.425 (inactive)
N[C@@H](CCC(=O)N[C@@H](CS)C(=O)NCC(=O)O)C(=O)O | – | – | – | 22 nM (inactive) | 68 AU (inactive) | –
COc1ccccc1OCC(O)CO (stereo not given) | – | -0.233 (inactive) and 0.795 (inactive) and 1.3e-05 (inactive) | -0.0145 and 0.521 and -0.435 | 10 nM (inactive) | 160 AU (inactive) | 0.37 (inactive)
CC(=O)OCC(=O)[C@H]1CC[C@H]2[C@@H]3CCC4=CC(=O)CC[C@]4(C)[C@H]3CC[C@]12C | – | – | – | 10 nM (inactive) | 60 AU (inactive) | –
O=C(CCCN1CCN(c2ccccn2)CC1)c1ccc(F)cc1 | – | -0.275 (inactive) and -0.83 (inactive) and 0.232 (inactive) | -0.169 and 0.0955 and 0.456 | 10 nM (inactive) | 92 AU (inactive) | -0.625 (inactive)
COC(=O)[C@@H](N)CS | – | – | – | 10 nM (inactive) | 52 AU (inactive) | –
O=C1OCCN1/N=C/c1ccc([N+](=O)[O-])o1 | – | – | – | 10 nM (inactive) | 56 AU (inactive) | –
C[C@]12CCC(=O)C=C1CC[C@@H]1[C@@H]2[C@@H](O)C[C@@]2(C)[C@H]1CC[C@]2(O)C(=O)COP(=O)(O)O | – | – | – | 10 nM (inactive) | 72 AU (inactive) | –
Oc1ccc(Cl)cc1Cc1cc(Cl)ccc1O | – | – | – | 10 nM (inactive) | 72 AU (inactive) | –
Clc1ccc2c(c1)CCc1cccnc1C2=C1CCNCC1 | – | -0.116 (inactive) and -0.424 (inactive) and -0.172 (inactive) | -0.231 and 0.543 and -0.35 | 10 nM (inactive) | 32 AU (inactive) and 40 AU (inactive) | -1.23 (inactive) and -1.54 (inactive)
Oc1cc(O)c2c(c1)O[C@H](c1ccc(O)c(O)c1)[C@H](O)C2 | – | – | – | – | 20 AU (inactive) | –
CCCCCCOc1ccccc1C(N)=O | – | – | – | 10 nM (inactive) | 48 AU (inactive) | –
C[C@@H]1C[C@H]2[C@@H]3CCC4=CC(=O)C=C[C@]4(C)[C@@]3(F)[C@@H](O)C[C@]2(C)[C@@]1(O)C(=O)COP(=O)(O)O | – | – | – | 10 nM (inactive) | 32 AU (inactive) | –
O=C(O)[C@@H](O)[C@H](O)[C@H](O)[C@@H](O)C(=O)O | – | – | – | – | 52 AU (inactive) | –
COC(=O)C1=C(C)NC(C)=C(C(=O)OCC(C)C)C1c1ccccc1[N+](=O)[O-] (stereo not given) | – | -0.516 (inactive) and 0.43 (inactive) and -1.18 (inactive) | 0.274 and 1.45 and 0.961 | 10 nM (inactive) | 72 AU (inactive) | -1.86 (inactive) and -2 (inactive)
COc1ccc2cc1Oc1ccc(cc1)C[C@H]1c3c(cc4c(c3Oc3cc5c(cc3OC)CCN(C)[C@@H]5C2)OCO4)CCN1C | – | – | – | 10 nM (inactive) | 212 AU (inactive) | –
CC(=O)OCC(=O)[C@@]1(O)[C@H](OC(C)=O)C[C@H]2[C@@H]3CCC4=CC(=O)C=C[C@]4(C)[C@@]3(F)[C@@H](O)C[C@@]21C | – | – | – | 10 nM (inactive) | 96 AU (inactive) | –
CN(C)C(=O)Nc1ccc(Cl)c(Cl)c1 | – | – | – | – | 260 AU (active) | –
